Only some compounds are listed: those with a hit (about 4.6% of all), similar ones and a draw of the others.
PfHsp90 yeast 2: inhibits growth of yeast expressing Plasmodium falciparum Hsp90 | S. cerevisiae expressing PfHsp90, BacTiter-Glo ATP, 48 h; yeast lacking PDR1 and PDR3 efflux regulators | AID 504621 | 310,000 compounds, 0.32% hits | inhibition, % at 9.4 µM;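 active = every replicate shows inhibition above about 80%, whatever the replicate mean, limit read from the data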
tim23-1 inh: tim23-1 yeast growth inhibition; inhibition, % at 20 µM; S. cerevisiae tim23-1 growth, BacTiter-Glo luminescence, 24 h; 330,000 compounds, 1.3% hits;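 active = growth inhibition of the mutant yeast at or above 50%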;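 also: temperature-sensitive mutant grown at 25 °C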
TIM10 inh: growth inhibitors of TIM10 yeast strain. S. cerevisiae TIM10 strain growth, BacTiter-Glo luminescence, 24 h. inhibition, % at 10 µM. 330,000 compounds, 1.4% hits;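 active = inhibition of 40% or more at the single tested concentration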;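 also: wild-type TIM10 isogenic control strain grown at permissive 25 °C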
SKKanGAS inh: inhibitors of SKKanGAS S. pyogenes growth in kanamycin (SK-promoter or general growth effect); 300,000 compounds, 1.3% hits; inhibition, % at 7.5 µM; BacTiter-Glo, 6 h;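 active = mean replicate score, as percent of positive control median, at least 50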;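 also: strain carries kanamycin resistance gene driven by streptokinase promoter and grows in 40 µg/ml kanamycin; loss of luminescence reflects streptokinase promoter inhibition or plain growth inhibition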
tim10-1 inh: tim10-1 yeast growth inhibition; S. cerevisiae tim10-1 ts strain growth, BacTiter-Glo, 24 h; inhibition, % at 20 µM; 330,000 compounds, 2.2% hits; AID 463190;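 active = inhibition of at least 40%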;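 also: mutant grown at 25 °C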
NLRP3 yeast inh: blocks the NALP3 inflammasome reconstituted in yeast | Yeast reconstituted NLRP3/ASC/caspase-1, beta-gal luminescence, 24 h | 330,000 compounds, 0.39% hits | AID 2825 | inhibition, % at 10 µM;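 active = inhibition of 50% or more; inactive = inhibition below 50%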
tim10-1 confirm: confirmation of tim10-1 mutant yeast growth inhibitors. shares compounds with tim10-1 inh. inhibition, % at 20 µM. S. cerevisiae tim10-1 ts strain growth, BacTiter-Glo, 24 h. 7,400 compounds, 56% hits;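 active = inhibition of yeast growth at or above a set limit in either of two repeat tests at 20 µM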;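 also: tim10-1 mutant grown at permissive 25 °C to find synthetic lethal compounds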
tim10 confirm: TIM10 yeast growth inhibition, confirmed | shares compounds with TIM10 inh | S. cerevisiae tim10 strain growth, BacTiter-Glo luminescence, 24 h | inhibition, % at 10 µM | 4,600 compounds, 63% hits;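 active = inhibition of yeast growth at or above a set limit in either of two replicates at 10 µM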; also: this counterscreen used the strain with wild-type TIM10
Numbers stand for hits; i = inactive; nt = no result given.

SMILES	PfHsp90 yeast 2	tim23-1 inh	TIM10 inh	SKKanGAS inh	tim10-1 inh	NLRP3 yeast inh	tim10-1 confirm	tim10 confirm
CC(=O)Nc1ccc(S(=O)(=O)NCCC(=O)Nc2ccc(C)c(F)c2)cc1	i	i	i	i	i	i	nt	nt
CCN(CC(=O)Nc1cc(C)nn1-c1nc(C)cc(C)n1)Cc1ccccc1	i	i	43.6	i	43.7	i	i	i
COC(=O)c1c(N2C(=O)[C@H]3[C@@H](C2=O)[C@]2(C(=O)Nc4ccccc42)N2CCC[C@@H]32)sc(C)c1C	nt	i	i	i	i	i	nt	nt
O=C(O)c1ccc(C2(c3ccc(C(=O)O)cc3)OC(=O)c3ccccc32)cc1	i	i	i	i	i	i	nt	nt
Cc1ccccc1Nc1nc(N)c2ccccc2n1	i	i	i	i	i	i	nt	nt
O=C(c1cccnc1)c1ncc(C(F)(F)F)cc1Cl	i	i	i	i	i	i	nt	nt
Cc1nn(-c2ccc(F)cc2)c(C)c1NS(=O)(=O)c1ccc(Cl)cc1	i	i	51	i	48	i	40	i
COC(=O)CCCn1c(C)cc(C(=O)CCl)c1C	nt	i	41.6	i	45.4	i	36.5	35.5
Oc1ccccc1-c1nc(NCC2CCCO2)c2ccccc2n1 (configuration not stated)	i	i	60.6	i	55.6	i	40.5	i
COc1ccc(C(=O)Sc2nncc3ccccc23)cc1	i	i	42	i	45	i	i	41
Cc1ccc(OC(F)F)c(NC(=O)Nc2cccc(C(F)(F)F)c2)c1	i	i	51	i	47	i	45	58
Cc1ccc(-c2nc(N)c3c(-c4ccc(C)cc4)nn(C(C)(C)C)c3n2)cc1	i	i	i	i	i	i	nt	nt
COc1cccc(Nc2nc(-c3cccs3)nc3ccccc23)c1	i	i	48	i	53	i	36	45
CCCCNC(=O)/C(C#N)=C/c1cccnc1	i	i	50.1	i	44.0	i	34.6	38.9
CCOC(=O)C(=CNc1cccnc1Oc1ccc(C)c2c1CCC2)C(=O)OCC	i	i	i	i	i	i	nt	nt
O=C(NC(=S)N(Cc1ccccc1)Cc1ccccc1)c1ccccc1F	i	i	58.6	94.2	50.0	i	38.0	43.6
Cc1cccc(NC(=O)CSc2nc(=O)n(CCN3CCOCC3)c3c2CCCC3)c1C	i	i	i	i	i	i	nt	nt
CC(=O)Oc1ccc(N2C(=O)C3C(C2=O)C2(C)C=CC3(C)O2)cc1 (configuration not stated)	nt	i	83.2	nt	55.5	i	92.7	87.4
CC1CCCC(NC(=O)COC(=O)c2ccc([N+](=O)[O-])s2)C1C (configuration not stated)	i	i	62	nt	i	i	nt	61
O=C(Cc1cccs1)Nc1nc(-c2ccc(F)cc2F)cs1	i	i	52.4	i	41.0	i	34.5	41.3
S=C(NNc1cccc(Cl)c1)NC1CCCCC1	i	i	60.8	i	48.8	i	40.8	54.9
CCN(CC(=O)NC(C)C)C(=O)[C@H](C)NC(=O)c1ccc(Br)cc1	i	i	i	i	i	i	nt	nt
O=C(/C=C/c1ccc(O)c(O)c1)c1ccccc1O	i	i	42	i	i	i	nt	i
O=C1Nc2ccccc2/C1=C/c1cccnc1	i	i	51.2	i	49.0	i	35.5	31.6
CN(C)CCCNC(=S)N(CCO)Cc1cc2cc3c(cc2[nH]c1=O)OCO3	i	i	i	i	i	i	nt	nt
SMILES	PfHsp90 yeast 2	tim23-1 inh	TIM10 inh	SKKanGAS inh	tim10-1 inh	NLRP3 yeast inh	tim10-1 confirm	tim10 confirm
O=C(CNC(=O)c1cncc(Br)c1)Nc1ccc(F)c(F)c1F	i	i	i	i	i	i	nt	nt
N=C1SCC(=O)N1c1ncc(Cc2ccccc2Cl)s1	i	nt	nt	i	nt	nt	nt	nt
Cc1ccc(C)c(NC(=S)NCc2ccc3[nH]c4c(c3c2)CCCC4)c1	i	i	42.9	i	44.8	i	34.5	40.0
Nc1cccnc1Sc1ccc(Cl)cc1	nt	i	i	i	i	i	nt	nt
CC1CCCC(NC(=O)CSC2=Nc3ccccc3C3CC=NN23)C1C (configuration not stated)	i	i	i	nt	i	i	nt	nt
COc1ccccc1N1CCN(C(=O)C2CCN(C(=O)c3ccc(C(C)(C)C)cc3)CC2)CC1	i	i	i	i	i	i	nt	nt
O=C(N/N=C/c1ccc2c(c1)OCO2)c1ccc2c(c1)OCCO2	i	i	i	i	i	i	nt	nt
C=CCNC(=O)c1c(Cl)nc(C)c([N+](=O)[O-])c1C	i	i	i	i	i	i	nt	nt
COc1ccc(OCC(O)Cn2c(N)nc3c2c(=O)[nH]c(=O)n3C)cc1 (configuration not stated)	i	i	i	i	i	i	nt	nt
CCOC(=O)Cc1csc(Nc2ccc(Cl)cc2)n1	i	i	47.8	i	51.8	i	41.0	36.0
COc1ccc(C(=O)Nc2ccc(S(=O)(=O)N3CCN(C)CC3)cc2)cc1	i	i	i	i	i	i	nt	nt
COc1ccccc1NNC(=O)c1cc(C(C)(C)C)nn1Cc1ccccc1	i	i	i	i	i	i	nt	nt
COc1ccc(CC(=O)NC(C)c2ccc3ccccc3c2)cc1 (configuration not stated)	i	i	i	i	i	i	nt	nt
COc1ccc(C2=NN(C(=O)CCC(=O)O)C(c3ccc(Br)cc3)C2)cc1 (configuration not stated)	i	i	44.1	i	i	i	nt	i
Cc1ccc(S(=O)(=O)CCC(=O)c2ccc(O)cc2O)cc1	i	i	55	i	54	i	47	50
Cc1ccc(/C=N\NC(=O)CCc2n[nH]c(=O)[nH]c2=O)o1	i	i	i	i	i	i	nt	nt
CCOC(=O)C(C(=O)OCC)c1cc(Br)c2noc3c2c1C(=O)c1ccccc1-3	i	i	44	91	42	i	39	i
Cc1nc(Nc2ccc(Cl)c(Cl)c2)sc1C(=O)Nc1ccccc1	i	i	53	91	59	i	32	69
Cc1ccc(NC(=O)C2CCCN(C(=O)c3ccc(Cl)cc3)C2)cc1S(=O)(=O)N1CCOCC1 (configuration not stated)	nt	i	i	i	i	i	nt	nt
O=Cc1cc(N=Nc2ccccc2Cl)ccc1O	i	i	62	78	i	i	nt	76
CCOc1cccc2sc(N(CCCN(C)C)C(=O)c3ccc(S(=O)(=O)N4CCc5ccccc5C4)cc3)nc12	i	i	41.7	i	45.1	i	i	31.6
O=C(Nc1ccc(Cl)c(Cl)c1)c1ccccc1	nt	i	i	nt	i	i	nt	nt
CC(/C=N/NC(=O)CSc1n[nH]c(=O)[nH]c1=O)=C\c1ccccc1	i	i	i	i	i	i	nt	nt

From PubChem BioAssay
